Assay outcomes from PubChem BioAssay.
LASV entry inh: inhibitors of Lassa virus binding or entry into cells; 18,000 tested, 4.1% active; Potency, µM (series often up to 49.2 µM), actives largely listed as inhibitors; AID 720533; Lassa virus pseudotyped entry inhibition, cell-based qHTS
Marburg entry: inhibitors of Marburg virus binding or entry into cells; Marburg virus pseudotype entry/binding inhibition, cell-based; Potency, µM (series often up to 49.2 µM), hits mostly inhibitors; 18,000 tested, 6.5% active
Numbers stand for hits; – = inactive; ? = inconclusive; ! = not active in a repeat; [ ] = another dose, or the depositor's remark. Hits are enriched below; roughly 8.6% of the tested compounds scored in any of these assays. Calls come from the whole dose curve; tested in HEK293 cells.

SMILES	LASV entry inh	Marburg entry
ON=C1CCc2cc(-c3nc(C4CCNCC4)[nH]c3-c3ccncc3)ccc21	–	–
CC[C@@]1([C@@H]2O[C@@H]([C@H]3O[C@@](O)(CO)[C@H](C)C[C@@H]3C)C[C@@H]2C)CC[C@H]([C@]2(C)CC[C@]3(C[C@H](O)[C@@H](C)[C@@H]([C@@H](C)[C@@H](OC)C(C)C(=O)O)O3)O2)O1 (some centres undefined)	0.45µM	0.28µM
COC(=O)[C@]1(C)CC[C@@]2(C)CC[C@@]3(C)C4=CC=C5C(=CC(=O)C(O)=C5C)[C@@]4(C)CC[C@@]3(C)C2C1 (some centres undefined)	5.6µM	3.5µM
CCCCCCC#C[C@@H]1C=C[C@H](OC(=O)OCC)[C@@H](COC(=O)OCC)O1	–[8.59 µM]	–[8.59 µM]
CC(C)NC[C@@H](O)COc1cccc2ccccc12	–	?
C#CCN1C(=O)[C@]2(OCCC=C[C@@H]2C)c2cc(OC)ccc21	–[8.59 µM]	–[8.59 µM]
CC=CC(=O)C[C@H]1CC[C@@H](C)[C@@H](CCO)O1	–[8.59 µM]	–[8.59 µM]
CC(N)C(O)c1cccc(O)c1 (centres undefined)	–	–
C[C@H]1[C@H](c2ccccc2)Oc2cc(Br)ccc2S(=O)(=O)N1Cc1cccc(Cl)c1	–	–
CCCCCCCCCC=C[C@@H]1C[C@H]2C=CCO[P@@](=O)(O1)O2	–	–
C=C1CC[C@H](O)C/C1=C/C=C1\CCC[C@]2(C)[C@@H]([C@H](C)CCCC(C)C)CC[C@@H]12	?	–
CSC[C@H]1CN(c2ccc(Br)cc2)C(=O)[C@H]1CC(=O)Nc1ccc(Br)cc1	–	–
CN1[C@@H]2CC[C@H]1CC(OC(=O)C(O)c1ccccc1)C2 (some centres undefined)	–	–
CC12CCC3c4ccc(O)cc4CCC3C1CCC2O (centres undefined)	?	–
CC(C)C[C@H]1COc2cc(F)ccc2S(=O)(=O)N1	?	–
C[C@@H]1CC[C@H]2C(=O)N(CC3CCCCC3)C[C@H](O)CN2[C@@H]1c1ccc(Br)cc1	–[8.59 µM]	?
CC1=C(O)C(=O)[C@H]2O[C@@H]2C1=O	11.2µM	–
CC[C@@]1(O)C(=O)OCc2c1cc1n(c2=O)Cc2cc3cc(O)ccc3nc2-1	0.11µM	?
COC(=O)C1(C(=O)OC)C[C@@H]2CON=C2[C@@H]1c1ccccc1	–[8.59 µM]	–[8.59 µM]
COc1ccc(/C=C/C(=O)c2cc(O)ccc2O)cc1	0.89µM	–
Nc1ccc(S(=O)(=O)Nc2ccccc2)cc1	–	–
COc1cc(OC)c(CN2CCOc3ccc(CN4CCC(O)CC4)cc3C2)c(OC)c1	?	14.1µM
CCCCCCCCNS(=O)(=O)CCNCCc1ccccc1	–	–
COC(=O)C1=C(C(=O)OC)[C@@H]2N(C)c3ccccc3[C@@]23CCC(=O)N(Cc2cc(OC)c(OC)c(OC)c2)C3=N1	–[8.59 µM]	–[8.59 µM]
CS(=O)(=O)CCN(CC#N)Cc1ccc(-c2ccc3ncnc(Nc4ccc(OCc5cccc(F)c5)c(Cl)c4)c3c2)o1	–	–
SMILES	LASV entry inh	Marburg entry
CC(=O)OC[C@H]1O[C@H](C#Cc2ccccc2Cl)C=C[C@H]1OC(C)=O	–[8.59 µM]	–[8.59 µM]
COc1ccc(S[C@@H]2C[C@@H](C(=O)Nc3ccc4nccnc4c3)N(C3Cc4ccccc4C3)C2)cc1	3.2µM	–
CC(C)=CCCC(C)=CCN1C(=O)[C@@]2(CC(C)=CC[C@@H](C)O2)c2c(Br)cccc21	–[8.59 µM]	–[8.59 µM]
COCc1ccc(CN2CCOc3c(O)cc(-c4cc(C)c5ccc(F)cc5n4)cc3C2)o1	?	–
COC(=O)[C@H]1O[C@@H](c2c(OC)c(OC)c(C)c(OC)c2OC)[C@H](C)[C@@H](O)[C@@H]1C	–[8.59 µM]	–[8.59 µM]
CC[C@@H](C(=O)[C@@H](C)[C@@H](O)[C@H](C)CCc1ccc(C)c(O)c1C(=O)O)C1O[C@](CC)(C2CC[C@](O)(CC)[C@H](C)O2)C[C@@H]1C (some centres undefined)	7.08µM	?
CC(C)OC(=O)Nc1ccc2nc(-c3cscn3)[nH]c2c1	28.2µM	–
CNC[C@H](O)c1ccc(O)c(O)c1	?	7.9µM!
COc1ccc(CN2CCOc3ccc(CN4CCC(Oc5cccnc5)CC4)cc3C2)c(F)c1	–	11.2µM
CN(C)CCOc1ccc(-c2nc(-c3ccc4c(c3)CCC4=NO)c(-c3ccncc3)[nH]2)cc1	–	?
COc1ccc(C(OCCN2CCC[C@@H](C(=O)O)C2)(c2ccc(OC)cc2)c2ccc(OC)cc2)cc1	6.3µM	–
CC#CCN1C(=O)N(C)C(c2ccccc2)C(C(=O)OC)=C1C (centres undefined)	–[8.59 µM]	–[8.59 µM]
[O-][n+]1ccccc1SSc1cccc[n+]1[O-]	4µM	6.3µM
